Among the test systems are SK-MEL-2 melanoma; EKVX NSCLC; SN12C renal; UO-31 renal; TK-10 renal; ACHN renal; CAKI-1 renal; A498 renal; CCRF-CEM leukemia; MOLT-4 leukemia; RPMI-8226 leukemia; OVCAR-8 ovarian; OVCAR-5 ovarian; OVCAR-4 ovarian; SK-OV-3 ovarian; OVCAR-3 ovarian; HS 578T breast; NCI/ADR-RES ovarian; SR leukemia; IGROV1 ovarian.
Test in all cases: NCI-60 one-dose screen, 48 h (100 = growth as untreated, 0 = no growth, -100 = all killed)
What all share (details): 10 µM unless noted

Experimental findings from PubChem BioAssay (NCI) are described below.

The panel holds about 83,000 compounds, 20% with a hit somewhere; the sample as a whole holds those more often.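 A percent growth of 40 corresponds to 60% growth inhibition; 0 means no net growth; -100 means all cells died. Active threshold: below 10.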 Active and inactive are the calls of the source.

As to `COc1cccc(Nc2nc(SC)nc(-c3cccc([N+](=O)[O-])c3)c2C#N)c1`, the growth was 96.3% (inactive) in the assay on SK-MEL-2 melanoma; 64.7% (inactive) with EKVX NSCLC; 68.8% (inactive) with SN12C renal; 26.7% (inactive) in the assay on UO-31 renal; 75.8% (inactive) in the assay with TK-10 renal; 23.9% (inactive) in the assay on ACHN renal. Also, the growth is 60.1% (inactive) with CAKI-1 renal; 78.5% (inactive) in the assay on A498 renal; 99.6% (inactive) in the assay with CCRF-CEM leukemia; 98.2% (inactive) with MOLT-4 leukemia; 95% (inactive) with RPMI-8226 leukemia; 36.4% (inactive) with OVCAR-8 ovarian. For the same compound, the growth in the assay with OVCAR-5 ovarian was 81.6% (inactive); in the assay on OVCAR-4 ovarian it was -1.38% (active); in the assay on SK-OV-3 ovarian it was 31.3% (inactive); in the assay on OVCAR-3 ovarian it was 51.8% (inactive); in the assay on HS 578T breast, 45% (inactive); in the assay with NCI/ADR-RES ovarian, 70.2% (inactive).
On to `Cc1cc2nc(NC(=O)CN3CCN(CCN4C(=O)c5cccc6cccc(c56)C4=O)CC3)sc2cc1C`, for which the growth in the assay with SK-MEL-2 melanoma is 107% (inactive); in the assay with EKVX NSCLC, 82.1% (inactive); in the assay on SN12C renal, 72.9% (inactive); in the assay on UO-31 renal, 68% (inactive); in the assay with TK-10 renal, 95% (inactive); in the assay on ACHN renal, 85.1% (inactive). Also, the growth in the assay with CAKI-1 renal is 88% (inactive); in the assay with CCRF-CEM leukemia, 71.5% (inactive); in the assay on MOLT-4 leukemia, 45% (inactive); with SR leukemia it was 35.3% (inactive); in the assay with RPMI-8226 leukemia, 57.8% (inactive); in the assay with OVCAR-8 ovarian, 79.7% (inactive). Further, the growth in the assay with OVCAR-5 ovarian is 93.6% (inactive); with OVCAR-4 ovarian, 84.3% (inactive); with SK-OV-3 ovarian, 102% (inactive); in the assay with IGROV1 ovarian, 77.6% (inactive); with OVCAR-3 ovarian, 101% (inactive); in the assay on HS 578T breast, 92% (inactive). In addition, the growth in the assay with NCI/ADR-RES ovarian is 79% (inactive).
As to `CCOC(=O)c1c(C)oc2ncnc(N3CCN(C(=S)Nc4ccccc4)CC3)c12`, the growth in the assay on SK-MEL-2 melanoma was 95.3% (inactive); in the assay on EKVX NSCLC, 91.2% (inactive); in the assay on SN12C renal, 92.7% (inactive); in the assay with UO-31 renal, 75.1% (inactive); in the assay with TK-10 renal, 100% (inactive); in the assay on ACHN renal, 92% (inactive). Moreover, the growth with CAKI-1 renal is 79.6% (inactive); in the assay with CCRF-CEM leukemia, 92.3% (inactive); in the assay with MOLT-4 leukemia it was 91.3% (inactive); with SR leukemia, 94.5% (inactive); in the assay on RPMI-8226 leukemia it was 83.3% (inactive); with OVCAR-8 ovarian it was 94% (inactive). In addition, the growth with OVCAR-5 ovarian was 90% (inactive); in the assay on OVCAR-4 ovarian it was 85.1% (inactive); with SK-OV-3 ovarian, 96.9% (inactive); in the assay on IGROV1 ovarian, 95.4% (inactive); in the assay with OVCAR-3 ovarian, 103% (inactive); with HS 578T breast, 87% (inactive). The growth in the assay with NCI/ADR-RES ovarian was 90.3% (inactive).
As to `CC1=C[C@H]2c3c(c(O)c(O)c4oc5ccccc5c(=O)c34)[C@H](c3cc(O)c(O)c4oc5ccccc5c(=O)c34)[C@H]2C(C)(C)C1`, the growth was 0.0517% (active) in the assay on SK-MEL-2 melanoma; 18.7% (inactive) with EKVX NSCLC; 7.6% (active) in the assay on SN12C renal; -74% (active) with UO-31 renal; 23.1% (inactive) in the assay on TK-10 renal; 6.36% (active) with ACHN renal. Further, the growth in the assay with CAKI-1 renal is -24.7% (active); in the assay with CCRF-CEM leukemia it was 5.39% (active); with MOLT-4 leukemia it was 2.9% (active); with SR leukemia it was 0.353% (active); with RPMI-8226 leukemia, 15.2% (inactive); in the assay with OVCAR-8 ovarian, 1.23% (active). For the same compound, the growth with OVCAR-5 ovarian is 25.8% (inactive); in the assay on OVCAR-4 ovarian, 1.7% (active); in the assay with SK-OV-3 ovarian it was -14.1% (active); in the assay with IGROV1 ovarian it was -4.25% (active); in the assay on OVCAR-3 ovarian, 10.4% (inactive); in the assay with HS 578T breast, -4.62% (active). For the same compound, the growth with NCI/ADR-RES ovarian is 23.9% (inactive).
Take `CSc1nc2c(c(=O)[nH]1)C1(C(=O)Nc3ccccc31)c1c(nc(SC)[nH]c1=O)N2`: the growth in the assay with SK-MEL-2 melanoma was 105% (inactive); in the assay on EKVX NSCLC, 108% (inactive); in the assay on SN12C renal, 102% (inactive); with UO-31 renal it was 87.1% (inactive); in the assay with TK-10 renal, 110% (inactive); in the assay on ACHN renal it was 103% (inactive). Further, the growth in the assay on CAKI-1 renal is 103% (inactive); in the assay on A498 renal, 116% (inactive); in the assay with CCRF-CEM leukemia, 109% (inactive); with SR leukemia, 98.8% (inactive); with RPMI-8226 leukemia, 108% (inactive); with OVCAR-8 ovarian it was 110% (inactive). For the same compound, the growth with OVCAR-5 ovarian is 93.9% (inactive); in the assay with OVCAR-4 ovarian it was 109% (inactive); in the assay on SK-OV-3 ovarian, 114% (inactive); in the assay on IGROV1 ovarian it was 102% (inactive); with OVCAR-3 ovarian, 105% (inactive); in the assay on HS 578T breast, 106% (inactive). In addition, the growth in the assay on NCI/ADR-RES ovarian is 108% (inactive).
As to `CCCCCCN(CCCCCC)CCC(O)c1ccc2ccccc2c1` (stereo not drawn), the growth with SK-MEL-2 melanoma was 86.1% (inactive); with EKVX NSCLC, 71% (inactive); in the assay on SN12C renal, 58.6% (inactive); with UO-31 renal, 38.4% (inactive); in the assay with TK-10 renal, 72% (inactive); in the assay on ACHN renal it was 68.7% (inactive). In addition, the growth with CAKI-1 renal was 53% (inactive); in the assay with A498 renal it was 48.3% (inactive); with CCRF-CEM leukemia, 41.8% (inactive); in the assay on SR leukemia it was 0.428% (active); with RPMI-8226 leukemia, 7.65% (active); in the assay on OVCAR-8 ovarian, 73.4% (inactive). The growth was 69.5% (inactive) in the assay with OVCAR-5 ovarian; 45.7% (inactive) in the assay on OVCAR-4 ovarian; 83.5% (inactive) in the assay with SK-OV-3 ovarian; 59.6% (inactive) with IGROV1 ovarian; 69.7% (inactive) in the assay with OVCAR-3 ovarian; 69.1% (inactive) with HS 578T breast. Moreover, the growth in the assay on NCI/ADR-RES ovarian was 58% (inactive).
With `Nc1n[nH]c2ccc([C@@H]3Nc4ccc5[nH]ncc5c4[C@H]4C5C=CC(C5)[C@@H]34)cc12` (stereo partly drawn), the growth was 46.9% (inactive) with SK-MEL-2 melanoma; 37.7% (inactive) in the assay on EKVX NSCLC; 34.2% (inactive) with SN12C renal; 44.5% (inactive) in the assay with UO-31 renal; 67.5% (inactive) with TK-10 renal; 24.4% (inactive) in the assay on ACHN renal. Moreover, the growth in the assay with CAKI-1 renal was 35.3% (inactive); in the assay with CCRF-CEM leukemia it was 19.6% (inactive); in the assay with MOLT-4 leukemia it was 15.1% (inactive); in the assay on SR leukemia it was 11.6% (inactive); in the assay with RPMI-8226 leukemia, 44.7% (inactive); with OVCAR-8 ovarian, 27.1% (inactive). Further, the growth in the assay on OVCAR-5 ovarian was 29.5% (inactive); with OVCAR-4 ovarian, 30.2% (inactive); with SK-OV-3 ovarian, 42.6% (inactive); in the assay with IGROV1 ovarian, 16.6% (inactive); in the assay with OVCAR-3 ovarian, 7.18% (active); in the assay on HS 578T breast, 3.92% (active). Also, the growth in the assay with NCI/ADR-RES ovarian is -27.5% (active).
Regarding `C=CC(=O)Nc1cccc(-c2nc(SC)nc(NCCc3ccc(OC)c(OC)c3)c2C#N)c1`, the growth with SK-MEL-2 melanoma was 65.7% (inactive); in the assay on EKVX NSCLC, 43.8% (inactive); in the assay on SN12C renal, 47.6% (inactive); in the assay on UO-31 renal, 45.1% (inactive); with TK-10 renal, 82.4% (inactive); with ACHN renal, 35.7% (inactive). The growth in the assay on CAKI-1 renal was 52.8% (inactive); with A498 renal it was 18.5% (inactive); in the assay on CCRF-CEM leukemia it was 26.3% (inactive); in the assay with MOLT-4 leukemia it was 2.39% (active); in the assay on RPMI-8226 leukemia, 9.33% (active); in the assay on OVCAR-5 ovarian, 91.7% (inactive). Moreover, the growth in the assay with OVCAR-4 ovarian was 19.4% (inactive); in the assay on SK-OV-3 ovarian it was 89.3% (inactive); with IGROV1 ovarian, 65.7% (inactive); in the assay on OVCAR-3 ovarian, 53.6% (inactive); in the assay on HS 578T breast, 71.1% (inactive); in the assay with NCI/ADR-RES ovarian, 23.7% (inactive).
As to `O=C1CSC(=S)N1CCc1ccc(O)cc1`, the growth was 103% (inactive) in the assay on SK-MEL-2 melanoma; 97.8% (inactive) in the assay on EKVX NSCLC; 81.6% (inactive) in the assay with SN12C renal; 60.3% (inactive) with UO-31 renal; 68.7% (inactive) in the assay with TK-10 renal; 91.4% (inactive) in the assay on ACHN renal. The growth was 81.4% (inactive) in the assay with CAKI-1 renal; 97% (inactive) in the assay with A498 renal; 51.1% (inactive) in the assay on CCRF-CEM leukemia; 26.4% (inactive) in the assay with SR leukemia; 37.9% (inactive) in the assay with RPMI-8226 leukemia; 92.6% (inactive) in the assay on OVCAR-8 ovarian. Besides, the growth in the assay with OVCAR-5 ovarian is 101% (inactive); in the assay with OVCAR-4 ovarian, 89.5% (inactive); in the assay with SK-OV-3 ovarian, 99.2% (inactive); in the assay on IGROV1 ovarian, 101% (inactive); in the assay with OVCAR-3 ovarian, 78.3% (inactive); in the assay on HS 578T breast, 84.3% (inactive). Further, the growth with NCI/ADR-RES ovarian is 94.7% (inactive).
On to `COc1cc2c(cc1-c1c(C)noc1C)ncc1nc(C3CCCC3)n([C@H](C)COC(F)F)c12`, for which the growth in the assay on SK-MEL-2 melanoma is 67.8% (inactive); with EKVX NSCLC it was 44.2% (inactive); in the assay with SN12C renal, 57.3% (inactive); with UO-31 renal, -30% (active); in the assay on TK-10 renal, 30.6% (inactive); with ACHN renal it was 32.9% (inactive). Moreover, the growth in the assay with CAKI-1 renal was 18.7% (inactive); with A498 renal it was -27.3% (active); in the assay with CCRF-CEM leukemia, 48.7% (inactive); with SR leukemia it was 18.7% (inactive); in the assay with RPMI-8226 leukemia, 14.7% (inactive); in the assay with OVCAR-8 ovarian, 38.6% (inactive). For the same compound, the growth in the assay on OVCAR-5 ovarian is 78% (inactive); in the assay with OVCAR-4 ovarian it was 40.9% (inactive); in the assay on SK-OV-3 ovarian, 7.48% (active); in the assay with IGROV1 ovarian, 42.1% (inactive); with OVCAR-3 ovarian, 36.5% (inactive); in the assay with HS 578T breast, 11% (inactive). Also, the growth in the assay with NCI/ADR-RES ovarian was 35.5% (inactive).
